From paper PMC11006913
Where a chain is given by its changes, count along the chain named.

What was measured:
Assay in all cases: PBM; 200 nM protein, PBS
Conditions in all cases: dsDNA, one strand shown
[1] = target: NKX2-5 (Homo sapiens, UniProt P52952 125-210, R139K)
[2] = target: T1, NKX2-6 (Homo sapiens, UniProt A6NCS4 118-204, R150C)
T1 sequence: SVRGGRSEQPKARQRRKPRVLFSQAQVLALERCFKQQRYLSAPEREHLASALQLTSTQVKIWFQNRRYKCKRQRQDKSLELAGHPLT

[3] = target: NKX3-2 (Homo sapiens, UniProt P78367 192-278, P234S)
[4] = target: NKX2-5 (Homo sapiens, UniProt P52952 125-210)
[5] = target: NKX3-2 (Homo sapiens, UniProt P78367 192-278)
[6] = target: T2, NKX2-6 (Homo sapiens, UniProt A6NCS4 118-204, F151L)
T2 sequence: T1 sequence with C33R, F34L

[7] = target: T3, NKX2-6 (Homo sapiens, UniProt A6NCS4 118-204)
T3 sequence: T1 sequence with C33R

[8] = target: HOXD13 (Homo sapiens, UniProt P35453 263-343, T313R)
[9] = target: PITX2 (Homo sapiens, UniProt Q99697 72-157)
[10] = target: HOXD13 (Homo sapiens, UniProt P35453 263-343)
[11] = target: HOXD13 (Homo sapiens, UniProt P35453 263-343, T313A)
Sequence of HOXD13 (Homo sapiens, UniProt P35453 263-343, T313A) (P35453 263-343 T313A): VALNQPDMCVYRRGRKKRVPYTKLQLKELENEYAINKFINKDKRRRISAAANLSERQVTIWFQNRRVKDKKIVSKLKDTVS

Sequence of NKX3-2 (Homo sapiens, UniProt P78367 192-278, P234S) (P78367 192-278 P234S): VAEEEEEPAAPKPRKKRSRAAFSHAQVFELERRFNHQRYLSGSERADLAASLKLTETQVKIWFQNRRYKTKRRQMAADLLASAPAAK
Sequence of NKX2-5 (Homo sapiens, UniProt P52952 125-210, R139K) (P52952 125-210 R139K): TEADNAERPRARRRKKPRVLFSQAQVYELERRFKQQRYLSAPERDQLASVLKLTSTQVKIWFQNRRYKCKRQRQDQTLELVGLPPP
Sequence of NKX2-5 (Homo sapiens, UniProt P52952 125-210) (P52952 125-210): as the sequence (P52952 125-210 R139K) above, with K15R counted along it
Sequence of NKX3-2 (Homo sapiens, UniProt P78367 192-278) (P78367 192-278): as the sequence (P78367 192-278 P234S) above, with S43P counted along it
Sequence of HOXD13 (Homo sapiens, UniProt P35453 263-343) (P35453 263-343): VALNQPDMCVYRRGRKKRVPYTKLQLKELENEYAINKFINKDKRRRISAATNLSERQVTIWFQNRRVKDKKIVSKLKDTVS
Sequence of HOXD13 (Homo sapiens, UniProt P35453 263-343, T313R) (P35453 263-343 T313R): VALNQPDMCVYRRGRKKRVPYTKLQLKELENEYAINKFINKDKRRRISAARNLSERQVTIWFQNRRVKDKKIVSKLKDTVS

Row | Sequence | binding signal [1] | binding signal [2] | binding signal [3] | binding signal [4] | binding signal [5] | binding signal [6] | binding signal [7] | binding signal [8] | binding signal [9] | binding signal [10] | binding signal [11]
1 | AAGTGGGC | 12.4 upbm affinity estimate (log intensity, higher = more binding, comparable within an allelic series) | 11.5 upbm affinity estimate (log intensity, higher = more binding, comparable within an allelic series) | 12.8 upbm affinity estimate (log intensity, higher = more binding, comparable within an allelic series) | 12.3 upbm affinity estimate (log intensity, higher = more binding, comparable within an allelic series) | 12.9 upbm affinity estimate (log intensity, higher = more binding, comparable within an allelic series) | – | – | – | – | – | –
2 | AAGTGCCT | 12.4 upbm affinity estimate (log intensity, higher = more binding, comparable within an allelic series) | 11.7 upbm affinity estimate (log intensity, higher = more binding, comparable within an allelic series) | 12.5 upbm affinity estimate (log intensity, higher = more binding, comparable within an allelic series) | 12.3 upbm affinity estimate (log intensity, higher = more binding, comparable within an allelic series) | 12.6 upbm affinity estimate (log intensity, higher = more binding, comparable within an allelic series) | 10.8 upbm affinity estimate (log intensity, higher = more binding, comparable within an allelic series) | – | – | – | – | –
3 | CCTCCGGA | 8.88 upbm affinity estimate (log intensity, higher = more binding, comparable within an allelic series) | 9.54 upbm affinity estimate (log intensity, higher = more binding, comparable within an allelic series) | – | 8.86 upbm affinity estimate (log intensity, higher = more binding, comparable within an allelic series) | – | – | – | – | – | – | –
4 | CTAAGTAC | 12.3 upbm affinity estimate (log intensity, higher = more binding, comparable within an allelic series) | 11.7 upbm affinity estimate (log intensity, higher = more binding, comparable within an allelic series) | 12.5 upbm affinity estimate (log intensity, higher = more binding, comparable within an allelic series) | 12.2 upbm affinity estimate (log intensity, higher = more binding, comparable within an allelic series) | 12.6 upbm affinity estimate (log intensity, higher = more binding, comparable within an allelic series) | 10.5 upbm affinity estimate (log intensity, higher = more binding, comparable within an allelic series) | 13.4 upbm affinity estimate (log intensity, higher = more binding, comparable within an allelic series) | – | – | – | –
5 | CTAAGTGC | 12.8 upbm affinity estimate (log intensity, higher = more binding, comparable within an allelic series) | 11.8 upbm affinity estimate (log intensity, higher = more binding, comparable within an allelic series) | 13 upbm affinity estimate (log intensity, higher = more binding, comparable within an allelic series) | 12.7 upbm affinity estimate (log intensity, higher = more binding, comparable within an allelic series) | 13 upbm affinity estimate (log intensity, higher = more binding, comparable within an allelic series) | 11 upbm affinity estimate (log intensity, higher = more binding, comparable within an allelic series) | 13.7 upbm affinity estimate (log intensity, higher = more binding, comparable within an allelic series) | – | – | – | –
6 | GAAGTGGA | 11.7 upbm affinity estimate (log intensity, higher = more binding, comparable within an allelic series) | 11.3 upbm affinity estimate (log intensity, higher = more binding, comparable within an allelic series) | 12.5 upbm affinity estimate (log intensity, higher = more binding, comparable within an allelic series) | 11.8 upbm affinity estimate (log intensity, higher = more binding, comparable within an allelic series) | 12.6 upbm affinity estimate (log intensity, higher = more binding, comparable within an allelic series) | – | – | – | – | – | –
7 | GCACTTAC | 12.3 upbm affinity estimate (log intensity, higher = more binding, comparable within an allelic series) | 11.6 upbm affinity estimate (log intensity, higher = more binding, comparable within an allelic series) | 12.7 upbm affinity estimate (log intensity, higher = more binding, comparable within an allelic series) | – | 12.8 upbm affinity estimate (log intensity, higher = more binding, comparable within an allelic series) | 10.6 upbm affinity estimate (log intensity, higher = more binding, comparable within an allelic series) | 13.3 upbm affinity estimate (log intensity, higher = more binding, comparable within an allelic series) | – | – | – | –
8 | TAAGTGCA | 12.6 upbm affinity estimate (log intensity, higher = more binding, comparable within an allelic series) | 11.9 upbm affinity estimate (log intensity, higher = more binding, comparable within an allelic series) | 12.8 upbm affinity estimate (log intensity, higher = more binding, comparable within an allelic series) | 12.4 upbm affinity estimate (log intensity, higher = more binding, comparable within an allelic series) | 12.9 upbm affinity estimate (log intensity, higher = more binding, comparable within an allelic series) | 10.9 upbm affinity estimate (log intensity, higher = more binding, comparable within an allelic series) | 13.5 upbm affinity estimate (log intensity, higher = more binding, comparable within an allelic series) | – | – | – | –
9 | CAGCGTCC | 8.7 upbm affinity estimate (log intensity, higher = more binding, comparable within an allelic series) | 9.46 upbm affinity estimate (log intensity, higher = more binding, comparable within an allelic series) | – | 8.65 upbm affinity estimate (log intensity, higher = more binding, comparable within an allelic series) | – | – | – | – | – | – | –
10 | AAGTGGGT | 12.4 upbm affinity estimate (log intensity, higher = more binding, comparable within an allelic series) | 11.6 upbm affinity estimate (log intensity, higher = more binding, comparable within an allelic series) | 12.7 upbm affinity estimate (log intensity, higher = more binding, comparable within an allelic series) | 12.3 upbm affinity estimate (log intensity, higher = more binding, comparable within an allelic series) | 12.8 upbm affinity estimate (log intensity, higher = more binding, comparable within an allelic series) | 10.5 upbm affinity estimate (log intensity, higher = more binding, comparable within an allelic series) | 13.5 upbm affinity estimate (log intensity, higher = more binding, comparable within an allelic series) | – | – | – | –
11 | CGGTGGAG | 8.95 upbm affinity estimate (log intensity, higher = more binding, comparable within an allelic series) | – | – | 9.08 upbm affinity estimate (log intensity, higher = more binding, comparable within an allelic series) | – | – | – | 9.59 upbm affinity estimate (log intensity, higher = more binding, comparable within an allelic series) | 8.06 upbm affinity estimate (log intensity, higher = more binding, comparable within an allelic series) | 9.6 upbm affinity estimate (log intensity, higher = more binding, comparable within an allelic series) | 9.64 upbm affinity estimate (log intensity, higher = more binding, comparable within an allelic series)
